Screening results deposited in PubChem by several laboratories.
IDE cell inh = inhibitors of human insulin-degrading enzyme in cells. hit rate 0.41% among 320,000. inhibition, % at 5.59 µM. HEK cells, FAbetaB cleavage, fluorescence polarization. P14735;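 active = percent inhibition above the average of all tested compounds plus 3 SD, set per screening campaign, cut at about 16% in these data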;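 also: IDE supplied by intact live HEK cells; FP after avidin binding of uncleaved biotin substrate so inhibition keeps polarization high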
HDAC3 inhib = human HDAC3 inhibition | AID 2718 | hit rate 0.15% among 320,000 | recombinant HDAC3, fluorogenic peptide/trypsin coupled, fluorescence | O15379 | inhibition, % at 8.3 µM; in the data active = inhibition above about 26%, passing the limit was not always enough
LANA-H2B inh = blocks KSHV LANA binding to histone H2A/H2B | cell-free LANA-H2A/H2B peptide, fluorescence polarization | inhibition, % (no concentration beside the values) | hit rate 0.6% among 320,000 | AID 2629; in the data active = inhibition mostly above about 10%, no sharp cut-off; inactive = mostly below about 6.7%
Target sequence (Q9QR71 whole entry, looked up): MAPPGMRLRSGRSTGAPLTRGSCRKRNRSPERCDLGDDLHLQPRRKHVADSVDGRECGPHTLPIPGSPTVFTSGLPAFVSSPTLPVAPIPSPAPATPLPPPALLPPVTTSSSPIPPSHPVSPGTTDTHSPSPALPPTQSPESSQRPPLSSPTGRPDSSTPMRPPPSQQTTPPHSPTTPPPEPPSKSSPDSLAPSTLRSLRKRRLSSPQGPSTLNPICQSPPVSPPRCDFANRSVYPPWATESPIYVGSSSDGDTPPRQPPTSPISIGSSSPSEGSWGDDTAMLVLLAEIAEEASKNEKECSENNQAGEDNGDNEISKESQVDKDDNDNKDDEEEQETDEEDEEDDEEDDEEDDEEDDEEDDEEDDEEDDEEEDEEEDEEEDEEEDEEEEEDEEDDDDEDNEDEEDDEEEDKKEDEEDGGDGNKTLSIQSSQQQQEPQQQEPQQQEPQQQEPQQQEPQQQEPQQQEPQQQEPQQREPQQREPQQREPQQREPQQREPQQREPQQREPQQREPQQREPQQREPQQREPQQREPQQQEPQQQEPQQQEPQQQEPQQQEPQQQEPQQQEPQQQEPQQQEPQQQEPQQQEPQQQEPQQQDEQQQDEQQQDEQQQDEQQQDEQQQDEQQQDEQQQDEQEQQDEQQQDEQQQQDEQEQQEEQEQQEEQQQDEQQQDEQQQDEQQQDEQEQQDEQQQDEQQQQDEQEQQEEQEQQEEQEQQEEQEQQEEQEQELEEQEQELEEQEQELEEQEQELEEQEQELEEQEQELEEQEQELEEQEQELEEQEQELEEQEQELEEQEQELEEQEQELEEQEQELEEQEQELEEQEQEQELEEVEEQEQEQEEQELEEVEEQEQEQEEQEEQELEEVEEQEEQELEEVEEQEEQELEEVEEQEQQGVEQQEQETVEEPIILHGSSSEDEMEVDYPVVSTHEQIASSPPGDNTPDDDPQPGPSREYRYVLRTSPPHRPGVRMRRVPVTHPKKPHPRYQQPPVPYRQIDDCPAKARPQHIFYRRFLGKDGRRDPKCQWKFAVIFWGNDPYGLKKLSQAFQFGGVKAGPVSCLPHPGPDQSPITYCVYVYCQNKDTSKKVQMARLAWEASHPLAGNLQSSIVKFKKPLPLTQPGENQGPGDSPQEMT
IDE act = boosts human insulin-degrading enzyme activity in HEK cells. FAbeta-B cleavage, fluorescence polarization; 0% vehicle, 100% cell-free pure enzyme wells. activation, % at 5.96 µM. hit rate 0.073% among 340,000. AID 493087;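 active = activation above the mean of all tested compounds plus 3 SD, set per screening campaign, cut at about 17% in these data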
SUMO Mot1 rescue = blocks SUMOylation pathway, rescuing yeast Mot1-301 growth. S. cerevisiae Mot1-301 growth rescue, ATP luminescence, 38.5C; percent above DMSO median, 100 means doubled. growth rescue, % at 18.8 µM. hit rate 1% among 320,000;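 active = every valid replicate shows activation above 250% relative to neutral control wells; inactive = the rest, any valid replicate at or below 250%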
Large screens that a line does not name were inactive. In the library only some 2.1% were active in any assay of this set; here they are far more common.

COc1ccc(CCN(C)CC(=O)Nc2c(C)cc(C)cc2C)cc1OC	none
COc1cc(Cl)c(C)cc1NC(=O)c1ccccc1-n1cnnn1	none
COc1cc(C(=O)NCC(c2ccc(F)cc2)N2CCOCC2)ccc1OCc1ccccc1Cl (stereo not given)	none
COc1ccc(OCc2n(CC(=O)OC3CC(C)CCC3C(C)C)c3ccccc3[n+]2C)cc1 (stereo not given)	IDE act 18
COc1ccc(NC(=O)CN(C)C(=O)C(Sc2ccccc2)c2ccccc2)cc1 (stereo not given)	LANA-H2B inh 60
COc1ccc(Cl)cc1C(=O)Nc1nc(C)cc(C)n1	none
CC(C)CN(C)Cc1c(C(=O)N2CCc3ccccc3C2)nc2ccc(Cl)cn12	LANA-H2B inh 17
Cc1cc(O)cc(O)c1C(=O)Cc1cscn1	SUMO Mot1 rescue 353
CCS(=O)c1ccccc1C(=O)OCC(=O)Nc1ccc2ccccc2c1 (stereo not given)	none
Cc1cccc(NC(=O)CSc2ccc3nnc(-c4cccnc4)n3n2)c1	LANA-H2B inh 13
COc1ccc(S(=O)(=O)NCC(c2ccc3c(c2)OCO3)N2CCOCC2)cc1C (stereo not given)	none
Cc1cc(CSC(=N)N)c(CSC(=N)N)cc1C	LANA-H2B inh 19
O=C(CC1C(=O)NCCN1Cc1ccccc1C(F)(F)F)NC1CCC1 (stereo not given)	LANA-H2B inh 181
Cc1ccc(C)c(C(=O)COC(=O)c2ccc(C)c(S(=O)(=O)N3CCOCC3)c2)c1	LANA-H2B inh 14
CC(Oc1ccc2c3c(c(=O)oc2c1)CCCC3)C(=O)NCCN1CCOCC1 (stereo not given)	LANA-H2B inh 11
CC(C)C(C(=O)O)N1C(=O)/C(=C/c2cccn2C)SC1=S (stereo not given)	HDAC3 inhib 33
OC(C#CCCN1CCCCC1)(c1ccccc1)c1ccccc1	none (no result: IDE act)
COC(=O)C(Cc1ccc(O)cc1)NC(=O)NC12CC3CC(CC(C3)C1)C2 (stereo not given)	none
Cc1cccc(N2CCN(C(=O)NCc3ccc(F)cc3)CC2)c1C	none
Cc1[nH]n(-c2nc(-c3ccc(Cl)cc3)cs2)c(=O)c1N=Nc1ccc(O)cc1	none (no result: IDE act)
O=C(CSc1nnc(-c2cccnc2)n1-c1ccccc1)Nc1ccccc1	LANA-H2B inh 15
CC(NCC(=O)Nc1ccccc1C(=O)NC1CC1)c1cccc(C(F)(F)F)c1 (stereo not given)	LANA-H2B inh 11
CS(=O)(=O)N1CCC(C(=O)N2CCN(c3ccccc3F)CC2)CC1	SUMO Mot1 rescue 310
Cn1ccc2cc(-c3ccc4ncnc(NCc5cccs5)c4c3)ccc21	none
C=CCSc1nnc(NC(=O)Cn2cnc3c2c(=O)n(C)c(=O)n3C)s1	LANA-H2B inh 78
COc1cccc(CNC(=O)C2CCCN(c3nc4ccccc4o3)C2)c1 (stereo not given)	LANA-H2B inh 14
N=c1c(S(=O)(=O)c2ccc(Cl)cc2)cc2c(=O)n3ccccc3nc2n1Cc1cccnc1	none
Cc1ccc(-c2ccc(/C=N/NC(N)=S)o2)cc1	none
C#CCOCCOCCOCCNc1nc(N2CCN(C(=O)CCCCCCCCCCNC(=O)[C@H]([C@@H](C)CC)n3cc(CCCCN=C(N)N)nn3)CC2)nc(N2CCN(C(=O)CCCCCCCCCCNC(=O)[C@@H]([C@H](C)O)n3cc(C)nn3)CC2)n1	IDE act 51
O=C(NCc1nnc(SCC(=O)N2CCN(c3ccccc3)CC2)o1)c1c(F)cccc1Cl	none
CN1CC=C2C(C#N)=C(N)C(C#N)(C#N)[C@H](c3ccoc3)[C@H]2C1	LANA-H2B inh 18
Cc1ccc(S(=O)(=O)N(C)CC(=O)NNC(=O)CCNS(=O)(=O)c2cccc(C)c2)cc1	none
Cc1ccc(OCC(=O)N(C)CC(=O)Nc2ccc(Cl)c(C(F)(F)F)c2)c([N+](=O)[O-])n1	LANA-H2B inh 105
CCOC(=O)C1=C(C)C/C(=N\NC(=O)c2ccccc2O)CC1	LANA-H2B inh 17
COc1ccccc1/C=C/C=N/NC(=O)c1cc(-c2ccc(C)o2)[nH]n1	SUMO Mot1 rescue 308
COCCSc1nnc(NC(=O)C(C)(C)C)s1	LANA-H2B inh 43
COc1ccccc1C(=O)OCC(=O)Nc1cc(S(=O)(=O)N2CCOCC2)ccc1N1CCCC1	SUMO Mot1 rescue 407.2
COc1cc(/C=C/C(=O)OCC(=O)NC(=O)NC(C)C)cc(S(=O)(=O)N2CCc3ccccc32)c1OC	LANA-H2B inh 26
COc1ccc(C(=O)c2c[nH]c(C(=O)NCCCn3ccnc3)c2)cc1	none
COc1cc(/C=N/Nc2nc(N3CCCC3)nc(N3CCCC3)n2)ccc1O	HDAC3 inhib 38
CC(C)N1CCN(c2ccc(OC[C@H]3CO[C@](Cn4cncn4)(c4ccc(Cl)cc4Cl)O3)cc2)CC1	SUMO Mot1 rescue 269
CCC(C)C(NC(=O)C1CCC(C)CC1)C(=O)NCc1ccco1 (stereo not given)	none
CCOc1ccc(NC(=O)CSc2ccc3nnc(-c4cccnc4)n3n2)cc1	none
CC(NCC(=O)NCC(=O)Nc1ccc(F)cc1)c1cccc(C(F)(F)F)c1 (stereo not given)	none
CC(C)Oc1cccc(C(=O)C2CCCN(C(=O)CCc3cnn(C)c3)C2)c1 (stereo not given)	none
Cc1ccc(C(=O)NNC(=O)c2ccc(NC(=O)C(C)(C)C)cc2)cc1	none
COc1cc(/C=C2\CCCc3c2nc2ccccc2c3C(=O)O)cc(OC)c1O	none
CC1(OC(=O)c2cccs2)C(=O)C=C2C=C(c3ccsc3)OC=C2C1=O (stereo not given)	none (no result: IDE act)
CCn1c(CSc2nnc(-c3cccnc3)n2-c2ccccc2C)nc2cc(C(=O)O)ccc21	LANA-H2B inh 18 (no result: IDE act)
CCOC(=O)c1cnc(-c2ccccc2)[nH]c1=O	SUMO Mot1 rescue 320
Cc1ccc(S(=O)(=O)CCC(=O)Nc2ccc3nc(C)sc3c2)cc1	none
COC(=O)C1CCN(C(=O)c2ccc(SC)cc2OC)CC1	LANA-H2B inh 12
O=C(CCCc1c[nH]c2ccccc12)Nc1ccc(S(=O)(=O)Nc2ncccn2)cc1	SUMO Mot1 rescue 759 (no result: HDAC3 inhib)
Cc1ccc(CS(=O)(=O)c2cn(CC(=O)Nc3ccon3)c3ccccc23)cc1	none
CC(C)C(=O)NC(c1ccc(N(C)C)cc1)c1c(O)ccc2ccccc12 (stereo not given)	LANA-H2B inh 27
C=CC[C@@H](CC(=O)N(CCO)Cc1ccccc1)C(=O)N[C@@H](COC(=O)[C@@H](CC=C)Cc1ccc(F)cc1)Cc1c[nH]c2ccccc12	HDAC3 inhib 39
Cc1ccc(NC(=O)CCS(=O)(=O)c2ccc3c(c2)NC(=O)C(C)S3)cc1Cl (stereo not given)	none
Cc1cc(=O)oc2cc(OC(C)C(=O)NCC3CCCO3)ccc12 (stereo not given)	LANA-H2B inh 21
CCOc1ccc(OCCC(=O)OCC(=O)N(CC)c2c(N)n(Cc3ccccc3)c(=O)[nH]c2=O)cc1	none (no result: IDE cell inh, HDAC3 inhib, LANA-H2B inh, SUMO Mot1 rescue)
OC(C#CCN1CCCCCC1)(c1ccccc1)c1cccnc1 (stereo not given)	LANA-H2B inh 15
NC(=O)c1ccsc1NC(=O)CCS(=O)(=O)c1ccc(F)cc1	none
Cc1ccccc1NC(=O)Cc1nc(COC(=O)CCC(=O)c2ccccc2)cs1	LANA-H2B inh 104
O=C(NCc1ccccn1)C(=O)NCc1ccccn1	SUMO Mot1 rescue 295
COc1ccc2oc(C(=O)OCC(=O)NCc3ccco3)c(C)c2c1	none
CC(C)C(NC(=O)/C=C/c1ccc(F)cc1)C(C)C	SUMO Mot1 rescue 288
